# TTR transcr act – TTR transcription activators in neuroblastoma reporter cells, primary screen, cell-based, luminescence, SH-SY5Y, TTR promoter Gaussia luciferase; 100% = recombinant luciferase protein wells; activation, % at 16.7 µM; 1.3% of 92,000 active;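 active = activation above the mean of all tested compounds plus 3 SD, cut at about 9.5% in these data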;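 note: cells exposed to compounds for one day before reading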
# HuH7 TTR inh – TTR promoter reporter inhibitors in hepatoma cells, counter-screen for TTR transcription activator project, cell-based, luminescence, HuH7 hepatoma | inhibition, % at 16.7 µM | HuH7 TTR promoter-Gaussia luciferase reporter | shares compounds with TTR transcr act | 4% of 1,100 active;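 active = average inhibition above the solvent-only control wells' mean plus 3 SD, cut at about 15% in these data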;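 note: inhibitors lower well luminescence so higher value means more inhibition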
# TTR up confirm – TTR transcription activators, retest, confirmation, cell-based, luminescence, SH-SY5Y, triplicate | shares compounds with TTR transcr act | AID 1117280, 2014 | activation, % at 16.7 µM | 1,100 tested, under 10 active | SHSY5Y TTR promoter Gaussia luciferase; 100% = purified Lucia enzyme wells, no cells;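 active = mean activation above a set limit taken from the earlier primary screen, cut at about 11% in these data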
# A number is an active result; i = inactive. This excerpt belongs to a sample that is enriched for hits.
SMILES,TTR transcr act,others
COC(=O)C(CSCc1ccccc1)NC(=O)CCNC(=O)OCc1ccccc1 (centres undefined),14,HuH7 TTR inh=i;TTR up confirm=i
CC[C@@H](OP(=O)(O)[C@@H](C)N)C(=O)O,i,
COC(=O)c1ccc(NC(=O)c2cn(-c3cccc(C)n3)cn2)cc1,30,HuH7 TTR inh=i;TTR up confirm=i
C[C@@H](O[Si](c1ccccc1)(c1ccccc1)C(C)(C)C)[C@@H]1NC(=O)[C@@H]2C[C@]3(Br)c4ccccc4N(S(=O)(=O)c4ccccc4)[C@@H]3N2C1=O,i,
C[C@@H]1CCN(C2CC2)S(=O)(=O)c2ccc(N3CC[C@@H](O)C3)cc2O1,i,
Cc1cc(C)n(CC2CC(=O)N(c3ccc(Cl)c(Cl)c3)C2=O)n1 (centres undefined),12,HuH7 TTR inh=i;TTR up confirm=i
C=CCN1C[C@H](COC(=O)c2cccc(C)c2)Oc2cccc(F)c2S1(=O)=O,i,
COc1ccc2oc(=O)c(-c3nnc(N)s3)cc2c1,10,HuH7 TTR inh=i;TTR up confirm=i
CCOC(=O)Cc1csc(NC(=O)CCC(=O)O)n1,i,
Cc1ccccc1OCCn1c(=S)[nH]c2ccccc21,i,
O=C(NNc1ccccc1)NC(Cc1ccccc1)C(=O)O (centres undefined),i,
Cc1cc(C)cc(N2C(=O)C3CCCN3C2=S)c1 (centres undefined),i,
S=c1[nH]nc(-c2ccncc2)n1/N=C/C=C/c1ccccc1,i,
C[C@H](CO)N1C[C@H](C)[C@@H](CN(C)S(=O)(=O)c2ccc(F)cc2)Oc2ccc(NC(=O)NC3CCCCC3)cc2C1=O,i,
COc1ccc(CSc2nncn2C)cc1F,i,
COc1ccc(N(C(=O)CNC(=O)c2cccs2)C(C(=O)NC2CCCC2)c2ccncc2)cc1 (centres undefined),i,
CCCCc1cc(=O)oc2cc(OCC(=O)NCCN3CCOCC3)c(Cl)cc12,11,HuH7 TTR inh=i;TTR up confirm=i
O=C/C(=C\Nc1ccccn1)c1nc2cc(Cl)ccc2o1,i,
CCOC(=O)[C@]12CCCC3=C1N(CCC3)C(=O)[C@@H](CC(=O)NCc1cccc(C(F)(F)F)c1)C2,i,
COc1cc2c(cc1OC)C(c1cccc(F)c1)CC(=O)N2 (centres undefined),18,HuH7 TTR inh=i;TTR up confirm=i
COc1ccc(C=NNC(=O)CCCC(=O)NN=Cc2ccc(OC)c(OC)c2)cc1OC,i,
CCC[C@H]1[C@@H](NC(=O)c2cccc(N(C)C)c2)CC[C@@]23CCCN2C(=O)CCC[C@@H]13,i,
COc1ccc(Cn2ccc3ccc(-c4ccc5ccn(Cc6cccc(F)c6)c5c4)cc32)cc1,i,
O=C(Nc1cccc(Br)c1)OC1CC2CC1[C@H]1CCCCN1[C@H]2Cc1ccccc1 (some centres undefined),i,
CCCCCCCCN1C(=O)[C@@H](CC(=O)NCCC(C)C)C[C@@]2(C(=O)OC)C1=C[C@H](C(C)C)O[C@@H]2C1CC1,i,
SMILES,TTR transcr act,others
CCC1(c2ccccc2)NC(=O)N(CC(=O)N(c2ccccc2)C2CCS(=O)(=O)C2)C1=O (centres undefined),i,
COC(=O)c1ccc2nccnc2c1,i,
CCN(C(=O)[C@@H](C)[C@@H](O)c1ccc(C(C)=O)cc1)c1ccccc1,11,HuH7 TTR inh=i;TTR up confirm=i
CCN1C(=O)[C@@H]2[C@@H](c3ccc(SC4CCCCC4)cc3)N3CCC[C@@]3(C(=O)OC)[C@@H]2C1=O,11,HuH7 TTR inh=i;TTR up confirm=i
CCc1cccc(NS(=O)(=O)c2ccc3c(c2)NC(=O)CC(=O)N3)c1,i,
CC1CCC(=O)N(CCSc2ccccc2)CC1 (centres undefined),i,
Cc1ccc(CC(=O)OCC(=O)NC2CCCC(C)C2C)cc1C (centres undefined),i,
COc1ccc(C2(C)NC(=O)N(CC(=O)N(c3ccccc3)C3CCS(=O)(=O)C3)C2=O)cc1 (centres undefined),i,
CCOC(=O)[C@@]12CCC3=C1N(CCC3)C(=O)[C@H](CC(=O)NCc1ccc(OC)c(OC)c1)C2,i,
C=CCN1C(=O)[C@H](CC(=O)NCCc2ccccc2OC)[C@@]2(C(=O)OCC)CCCC=C12,i,
COc1ccc(S(=O)(=O)N2CCN(C(=O)CNC(=O)c3ccc4c(c3)OCO4)CC2)cc1,i,
COc1ccccc1-n1cnc2c(c1=O)c1nc3ccccc3nc1n2CCc1ccccc1,i,
CCOc1ccc(-c2nc(CSCC(=O)NC3CCC3)c(C)o2)cc1,i,
CCOC(=O)c1cccc(-c2cc(C(C)=O)c3n(c2=O)CCC3)c1,i,
COc1ccc(Cl)cc1NC(=O)c1cc(C2CC2)on1,i,
Clc1cccc(CNc2nc(-c3ccccn3)nnc2-c2ccccc2)c1,i,
COc1ccc(C2CC(c3ccc(OC)c(OC)c3)=NN2S(C)(=O)=O)cc1 (centres undefined),i,
CCn1cc(CNC(=O)CC2C(=O)NCCN2CC(c2ccccc2)c2ccccc2)cn1 (centres undefined),i,
O=C(CCN1C(=O)COc2ccccc21)N1CCN(c2ccccn2)CC1,i,
CC[C@@]1(c2ccc(C)cc2)C(=O)N(C(=O)OC(C)C)N1C(=O)OC(C)C,i,
COc1cc(/C=N/NC(=O)COc2c(C)cc([N+](=O)[O-])cc2C)ccc1OC(=O)c1ccccc1Br,15,HuH7 TTR inh=i;TTR up confirm=i
